MCF10A rereplic = induces DNA re-replication in MCF 10a normal breast cells; MCF 10A DNA re-replication, Hoechst nuclear intensity, 48 h; Potency, µM (titrated, usually from 46.1 µM), without a hit: top-dose activity, positive = re-replication, usual class: activators; actives 2.9% (n = 350,000); AID 624296; note: potency is the fitted concentration of half-maximal effect; % of control where 0% means no effect; nearly all actives have a fitted effect of over 50% in size
IL-1B inflam inh = inhibitors of inflammasome signaling (IL-1 beta secretion) | THP-1 LPS/ATP IL-1B secretion, AlphaLISA, 16 h; active compounds read low | activity change, % at 57.5 µM | actives 4.7% (n = 360,000); in the data active = activity change below about -50%; inconclusive = mostly about -30% to -49%; note: % is set by controls: 0 for no effect and ±100 for the full control effect
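Secreted IL-1B measured by AlphaLISA bead assay after 16 h compound exposure of THP-1 cells; compounds (final up to 57.5 uM) added 1 h before LPS (250 ng/mL) and ATP (1.25 mM) stimulation; lower signal means less secretion.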
Chronic BCR inh = blocks chronic active B-cell receptor signaling; Potency, µM (highest dose often 46.1 µM), for inactives: at the highest dose activity change, negative = inhibition, usual class: inhibitors; actives 0.05% (n = 340,000); ABC-DLBCL IkBa-CBG/CBR reporter, luminescence ratio, 4 h; AID 493014; active = well fitted inhibition curve with a large enough effect in the signal ratio, with a control signal flat, not every such curve was filed as active; inconclusive = small, poorly fitted or top-dose-only effect, or effect the other way, or a change in a side signal; the % refers to the signal ratio;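 note: potency is the fitted concentration of half-maximal effect; plate controls were basal doxycycline-induced cells for no effect and cells given 10 µM MG132 for full effect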
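Compounds up to 46 uM were incubated four hours with TMD8 cells whose green CBG68 luciferase is fused to IkappaBalpha; red CBR luminescence normalised the signal, and concentration-effect curves were fitted to fusion, red and ratio data.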
TDP1 cell noCPT = qHTS for Inhibitors of human tyrosyl-DNA phosphodiesterase 1 (TDP1): qHTS in cells in absence of CPT; actives 15% (n = 420,000); AID 686978, 2013; Potency, µM (series often up to 46.2 µM), inactives show top-dose activity change, negative = growth inhibition, actives largely listed as inhibitors; DT40 Tdp1-/- hTDP1 cells, no CPT, ATP luminescence, 48 h; note: potency is the fitted concentration of half-maximal effect; % is set by controls: 0 for no effect and ±100 for the full control effect; nearly all actives have a fitted effect of over 55% in size
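Cells were dispensed at 400 per well, compounds added by pin tool, plates incubated ≥48 hr at 37 °C, then CellTiter-Glo added for 30 min at room temperature before luminescence reading. Line: DT40 Tdp1-/- complemented with hTDP1; camptothecin omitted.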
DT40 TDP1 CPT = growth inhibition of DT40 Tdp1-/-;hTDP1 cells with camptothecin (screen for TDP1 inhibitors); chicken DT40 Tdp1-/-;hTDP1 cells + 20 nM CPT, ATP luminescence, 48 h; Potency, µM (top dose mostly 46.2 µM), for inactives: at the highest dose activity change, negative = growth inhibition, most hits filed as inhibitors; actives 12% (n = 420,000); AID 686979; note: potency is the fitted concentration of half-maximal effect; % is set by controls: 0 for no effect and ±100 for the full control effect; nearly all actives have a fitted effect of over 55% in size
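Chicken DT40 Tdp1-/- cells complemented with human TDP1, 400 cells/well, exposed to compounds plus 20 nM camptothecin for at least 48 h at 37 C; viability read as ATP content by CellTiter-Glo luminescence.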
SW480 rerep = DNA re-replication induction in SW480 cells; SW480 DNA re-replication, Hoechst DNA content imaging, 48 h; Potency, µM (series often up to 46.1 µM), for the others: top-dose re-replication activation, most hits filed as activators; actives 1.8% (n = 340,000); AID 624297; note: potency is the fitted concentration of half-maximal effect; % of control where 0% means no effect; nearly all actives have a fitted effect of over 55% in size
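Per well, 250 cells were exposed to pinned compound for 48 hr. Nuclear DNA was visualised with Hoechst (40 min, 37 C) and total object intensity recorded by fluorescence scanning.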
* = called active by the depositor; ? = inconclusive; / = no result given. Hits are enriched below; roughly 19% of the tested compounds scored in any of these assays. Unless noted, calls come from the whole dose curve; as a rule, active = well fitted curve in the direction sought with a large enough effect; inconclusive = small, poorly fitted or top-dose-only effect, or another doubt; inactive = no such curve, though single readings can be large; an effect the other way counts as inactive or inconclusive.

SMILES	MCF10A rereplic	IL-1B inflam inh	Chronic BCR inh	TDP1 cell noCPT	DT40 TDP1 CPT	SW480 rerep
CCOc1ccccc1-c1noc(CSc2nnc(-c3ccccc3)n2-c2ccc(F)cc2)n1	/	/	/	13µM*	12µM*	/
COc1ccc(C)cc1NC(=O)CO/N=C(\N)CC(=O)NC1CCCCC1	-4%	-4	-12%	4%	1%	1%
O=C(COC(=O)c1ccccc1NC(=O)c1ccccc1)c1ccc([N+](=O)[O-])cc1	-31%	6	?	?	23µM*	-6%
CC(=O)c1cccc(N(C(=O)CNC(=O)c2ccco2)C(C(=O)NCc2ccco2)c2ccccc2)c1 (centres undefined)	7%	-5	-2%	-11%	2%	-3%
Cc1cc(C)cc(-n2ccn3c(CC(C)(C)CC(=O)O)nnc3c2=O)c1	/	/	/	-1%	-1%	/
CC1CN(S(=O)(=O)c2cccc(C(=O)Nc3ccc(S(=O)(=O)NC4=NCCCCC4)cc3)c2)CC(C)O1 (centres undefined)	8%	20	5%	?	?	0%
CCC1=C[C@@H]2CN(C1)Cc1c([nH]c3ccccc13)[C@@](C(=O)OC)(c1cc3c(cc1OC)N(C)[C@@H]1[C@@](O)(C(=O)OC)[C@H](OC(C)=O)[C@]4(CC)C=CCN5CC[C@]31[C@@H]54)C2	67%	/	/	/	/	1.2µM*
CCOC(=O)Nc1cccc(OCC(=O)Nc2ccc(OC)cc2OC)c1	26%	53	-3%	9.2µM*	?	0%
CCOC(=O)C(C)NC(=O)C(NC(=O)C1CCC(CC)CC1)C(C)C (centres undefined)	?	6	/	?	15µM*	-3%
CCOc1ccc(CCNC(=O)C2CSC3(C)CCC(=O)N23)cc1OCC (centres undefined)	5%	-4	3%	27%	-1%	-1%
Cc1ccc(-c2csc3ncnc(Oc4cccc5ccc(C)nc45)c23)cc1	14%	10	9%	21µM*	?	0%
FC(F)(F)Oc1ccccc1C(c1nnnn1-c1ccc2c(c1)OCCO2)N1CCN(C/C=C/c2ccccc2)CC1 (centres undefined)	/	-7	/	15µM*	?	/
COc1ccc(NC(=O)C2CCN(c3nc(-c4ccc(OC)c(OC)c4)no3)CC2)cc1Cl	/	/	/	?	4.1µM*	/
CCCc1c(C(=O)N/N=C(\CC)c2ccccc2)nnn1-c1nonc1N	/	-12	/	-4%	-21%	/
COc1cccc(-c2cc(C(F)(F)F)nc(NCc3ccco3)n2)c1	?	5	?	-20%	-11%	26%
C=CCn1c(O)c(C2=c3ccccc3=NC2=O)sc1=Nc1ccc(O)cc1	?	-50*	?	?	23µM*	-10%
O=C1CCCC2=C1C1(CCCCC1)N=C(Nc1nc3ccccc3o1)N2	?	-27	-4%	13µM*	?	?
Cc1cc(C(=O)COC(=O)Cc2n[nH]c(=O)c3ccccc23)c(C)n1-c1cccc(C(F)(F)F)c1	17%	-12	-3%	16µM*	?	-2%
CCc1nc2c(OCc3ccc(C(=O)OC)cc3)cccn2c1N(C)C(=O)c1ccc(OC)cc1	/	4	/	?	?	/
Cc1ccc(Nc2c(-c3ccco3)nc3ccccn23)cc1	1%	-15	10%	?	-14%	-4%
O=C(NCc1ccccc1Cl)C1CCN(S(=O)(=O)c2ccc3c(c2)CCCN3C(=O)C2CCC2)CC1	/	/	/	15µM*	15µM*	/
O=S(=O)(Nc1ccc(-c2ccc(N3CCCCCC3)nn2)cc1)c1cccc(C(F)(F)F)c1	/	/	/	?	15µM*	/
CC(=O)N(C)c1ccc(N2CCOCC2)c2c1C(=O)c1ccccc1C2=O	-7%	27	/	-1%	-29%	?
